Reference: PubChem BioAssay (NCATS)
Values joined by “and” are separate entries in the source; they are usually repeats but may differ in a detail not shown here. Equal values may be shown once. Results filed as inconclusive are left out. Unmarked numbers belong to inactive results. Active and inactive are the calls of the source. The call rests on the fitted dose curve; in most records, active means well fitted cell-killing curve with a large enough effect; inconclusive means small, poorly fitted or top-dose-only effect, or effect the other way; inactive means no such curve, though single readings can be large or run the other way.

assay: Viability qHTS for spleen associated tyrosine kinase inhibitor (SYKi) drug resistant MV4-11 cells (AID 1963824); settings: SYKi-resistant MV4-11 viability, CellTiter-Glo, 72 h; series mostly up to 45 µM; viability, % of control: at the top concentration; further: nearly all actives have a fitted effect of over 35% in size
Procedure, shortened: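 CellTiter-Glo luminescence, read 10 min after reagent addition, reports viability after a 72 hr compound exposure. Cells are an MV4-11 line made resistant to SYK inhibition, seeded at 500 per well onto compound-containing plates.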
Potency means the concentration at half of the fitted maximal effect.

SMILES	viability, % of control	Potency
O=C(CCO[C@@H]1O[C@H](CO)[C@@H](O)[C@H](O)[C@H]1O)c1ccc(O)cc1	99%	
C=C(C(=O)O)[C@@H]1CC=C2CCC[C@H](C)[C@@]2(C)C1	72.7%	
O=C(Nc1cccc([N+](=O)[O-])c1)c1cccc(S(=O)(=O)N2CCCCCC2)c1		6.51 µM (active)
CC1CCC2(C(=O)O)CCC3(C)C(=CCC4C5(C)CCC(O)C(C)(C(=O)O)C5CCC43C)C2C1(C)O (stereo not given)	97.6% [at 17.3 µM]	
CC1OC2OC3C(OCC(O)C3O)OC(=O)C34CCC(C)(C)CC3C3=CCC5C6(C)CC(O)C(OC7OC(CO)C(O)C(O)C7OC7OCC(OC(=O)CC(C)(O)CC(=O)OC1C(OC1OCC(O)C(O)C1O)C2O)C(O)C7O)C(C)(CO)C6CCC5(C)C3(C)CC4O (stereo not given)		1.78 µM (active)
C=C1CCC2C(C)(C(=O)O)CCCC2(C)C1CC/C(C)=C\CO (stereo not given)	71.8%	
OC[C@H]1O[C@@H](O[C@H]2[C@H](OCc3ccccc3)O[C@H](CO[C@@H]3OC[C@@H](O)[C@H](O)[C@H]3O)[C@@H](O)[C@@H]2O)[C@H](O)[C@@H](O)[C@@H]1O	72.1% [at 17.3 µM]	
COc1ccc2c(c1O[C@H]1CCNC1)CCC2	70.4%	
C=C1CCC[C@]2(C)CC/C(=C(/CO)C(=O)OC)C[C@@H]12		14.6 µM (active)
CCOC(=O)[C@H]1O[C@@H]1C(=O)N[C@@H](CC(C)C)C(=O)NCCC(C)C		5.9 µM (active)
C/C=C/C=C/C=C/C(=O)O[C@@H]1C=C(CO)C(O)(C(=O)OC)[C@@]2(C)CCCC(C)(C)C12 (stereo not given in full)		10 µM (active)
CC(=O)c1ccc2c(c1)N(CCCN1CCC(CCO)CC1)c1ccccc1S2		18.8 µM (active)
CC(C)=CCC/C(C)=C/CC/C(C)=C/COC1OC(COC2OCC(OC3OCC(O)C(O)C3O)C(O)C2O)C(O)C(OC2OC(C)C(OC3OC(C)C(OC4OCC(OC5OC(C)C(O)C(O)C5O)C(O)C4O)C(O)C3O)C(O)C2O)C1O (stereo not given)	96.7% [at 9.25 µM]	
O=C(Nc1ccc(Cl)cc1)Nc1cccc(-c2cccc(N3CCCC3)n2)c1		14.6 µM (active)
C=C1C[C@@]23CC[C@@H]4[C@](C)(C(=O)O)CCC[C@@]4(C)C2=CC[C@H]1C3	108%	
CC(C)CCC1(O)C(=O)C(C)(C)C(O[C@@H]2O[C@H](CO)[C@@H](O)[C@H](O)[C@H]2O)C(C)(C)C1O (stereo not given in full)	92.7% [at 17.3 µM]	
CC(C)(c1ccc(O)cc1)c1ccc(O)cc1		27.9 µM (active)
C[C@]1(C(=O)Nc2ccc(F)nc2)CCCN1c1nc(Nc2cc(C3CC3)[nH]n2)c2cccn2n1		1.64 µM (active)
CC1(C)C=CN2C(=O)C3=CCCN3C(=O)[C@@H]2C[C@@]12Nc1ccccc1C2=O	97%	
COC(=O)C1=CO[C@@H](O[C@@H]2O[C@H](CO)[C@@H](O)[C@H](O)[C@H]2O)[C@@H]2C(CO)=CC[C@H]12	102%	

SMILES	viability, % of control	Potency
Cc1cc(C)c(NC(=O)N(Cc2ccc3c(c2)Cc2ccccc2-3)C2CCCCCC2)c(C)c1		16.4 µM (active)
C=C1CCCC2(C)CCC(C(C)(C)OC3OC(C)C(O)C(O)C3OC(=O)/C(C)=C\C)CC12 (stereo not given)		8.93 µM (active)
CC1(C)O[C@H]2CC(=O)OC[C@@]23C1=C(O)C(=O)[C@]1(C)C3CC[C@@]2(C)[C@H](c3ccoc3)OC(=O)[C@H]3O[C@]321 (stereo not given in full)	83.8% [at 17.3 µM]	
Nc1ncnc2c1ncn2[C@H]1CCCO1	71.7%	
O=C(NCCN1CCC(n2c(=O)[nH]c3ccccc32)CC1)c1cc2cc(F)ccc2[nH]1		18.4 µM (active)
O=C1C[C@]23C=CCN4CCC5c6cc7c(cc6N1[C@@]5(CC2)C43)OCO7 (stereo not given in full)		14.3 µM (active)
CC(=O)c1ccc(O[C@@H]2O[C@H](CO)[C@@H](O)[C@H](O)[C@H]2O)cc1	84.4%	
CC1=C2C[C@H]3OC(=O)[C@H](O)[C@@]4(O)[C@@H](C)[C@@H](O)[C@H](O)C([C@@]2(C)[C@H](O)[C@@H](O)C1)[C@@]34C (stereo not given in full)		14.3 µM (active)
CC[C@]1(O)C[C@H]2CN(CCC3C(=Nc4ccccc43)[C@@](C(=O)OC)(c3cc4c(cc3OC)N(C)[C@H]3[C@@](O)(C(N)=O)[C@H](O)[C@]5(CC)C=CCN6CC[C@]43[C@@H]65)C2)C1 (stereo not given in full)		0.0366 µM (active)
COc1cc(CN(CCN)C(=O)c2cccs2)ccc1OCc1ccccc1		16.4 µM (active)
C/C(=C\CO)CC/C=C(\C)C(=O)O[C@@H]1O[C@H](CO)[C@@H](O)[C@H](O)[C@H]1O	86.4%	
CC(=O)O[C@@H]1[C@@H](CO)O[C@@](CO)(O[C@H]2O[C@H](COC(=O)/C=C/c3ccccc3)[C@@H](O)[C@H](O)[C@H]2O)[C@H]1O	14.8% [at 17.3 µM]	
C/C=C(/C)C(=O)OC1C=C2C3C(C)C(C)C(OC(=O)C(C)C(C)O)CC3(C)CCC2(C)C2(C)CC(OC(C)=O)C3C(C)(C)C(O)C(=O)CC3(C)C12 (stereo not given)		4.32 µM (active)
CCC[C@@H]1O[C@@H]2C[C@H]3[C@@H]4CCC5=CC(=O)C=C[C@]5(C)[C@H]4[C@@H](O)C[C@]3(C)[C@]2(C(=O)CO)O1		8.2 µM (active)
Cc1ccccc1-n1c([C@H](C)Nc2nc(N)nc3nc[nH]c23)nc2cccc(C)c2c1=O		2.91 µM (active)
CC(Oc1cc(-n2cnc3ccc(CN4CCN(C)CC4)cc32)sc1C(N)=O)c1ccccc1C(F)(F)F (stereo not given)		0.461 µM (active)
Cc1c(C(=O)Nc2ccc(Oc3ccnc4[nH]cc(-c5ccccc5)c34)c(F)c2)c(=O)n(-c2ccc(F)cc2)n1C		0.0206 µM (active)
C=CC(C)(O)C(O)CC1C(C)(O)C(O)C(O)C2C(C)(C)CCCC21C (stereo not given)	77.7%	
NC(=O)c1cnc(-c2ccc(C3(N)CCC3)cc2)c(-c2ccccc2)c1		20.9 µM (active) and 580 nM (active)
N#CCc1ccc(O)cc1O[C@@H]1O[C@H](CO)[C@@H](O)[C@H](O)[C@H]1O	109%	
